Laboratory results taken from PubChem BioAssay (EPA / NIEHS).
“And” between values parts separate entries of the source, which are not always exact repeats. Identical values can stand only once. Records with an inconclusive call do not appear. The source holds several records for some structures; these can differ, active in one and inactive in another. The source made the active and inactive calls. The calls were made as follows: active = hit-call score of the fitted dose curve at least 0.9, where 1 is the maximum; inconclusive = response in the unintended direction; inactive = score below 0.9.

Assays:
[1] = target: Cellular tumor antigen p53 (Homo sapiens) (UniProt P04637); experiment: TOX21_p53_BLA_p2_ratio: Tox21 HCT-116 p53 Agonism Beta-lactamase Assay, Ratio, Phase 2 (AID 2283592)
Summary of the method: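 In this cell-based reporter format, HCT116 cells were dosed with chemicals delivered from DMSO by 217-fold dilution and incubated 16 h at 37C. Emission at 460 and 530 nm after 2 h CCF4-AM loading provided the ratio, fitted upward versus DMSO.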

[2] = TOX21_p53_BLA_p3_viability: Viability Assessment in the Tox21 HCT-116 p53 Agonism Beta-lactamase Assay, Phase 3 (AID 2283593);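 also: cells exposed to compound for 16 h before reading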
Summary of the method: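 Cellular ATP was quantified by CellTiter-Glo luminescence, read after 30 min at room temperature. Beforehand, HCT116 cells (4000/well) received compound 5 h post-seeding, 217-fold diluted from DMSO, then incubated 16 h at 37C.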

[3] = target: Cellular tumor antigen p53 (Homo sapiens) (UniProt P04637); experiment: TOX21_p53_BLA_p3_ratio: Tox21 HCT-116 p53 Agonism Beta-lactamase Assay, Ratio, Phase 3 (AID 2283596)
Summary of the method: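 HCT116 p53-bla cells (4000/well) given compound in DMSO (217-fold dilution) after 5 h, incubated 16 h at 37C. CCF4-AM substrate 2 h at room temperature; 460/530 nm emission ratio, gain fitted against DMSO.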

[4] = TOX21_p53_BLA_p4_viability: Viability Assessment in the Tox21 HCT-116 p53 Agonism Beta-lactamase Assay, Phase 4 (AID 2283597);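 also: hits lower the luminescence signal meaning cytotoxicity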
Summary of the method: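 We seeded HCT116 p53 reporter cells at 4000/well and waited 5 h. We then added compounds in DMSO at a 217-fold dilution and incubated for 16 h. Viability was read as CellTiter-Glo luminescence after 30 min at RT.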

[5] = TOX21_p53_BLA_p5_viability: Viability Assessment in the Tox21 HCT-116 p53 Agonism Beta-lactamase Assay, Phase 5 (AID 2283600)
Summary of the method: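 Compounds, pinned from DMSO at 217-fold dilution, were left on the cells for 16 h. The viability endpoint was ATP content measured by CellTiter-Glo luminescence, where falling signal reflects cytotoxicity.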

[6] = target: Cellular tumor antigen p53 (Homo sapiens) (UniProt P04637); experiment: TOX21_p53_BLA_p4_ratio: Tox21 HCT-116 p53 Agonism Beta-lactamase Assay, Ratio, Phase 4 (AID 2283601)
Summary of the method: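 Signal is the blue/green (460nm/530nm) ratio of cleaved versus uncleaved CCF4-AM substrate, read after 2 h substrate loading. Cells were HCT116 carrying the p53-responsive beta-lactamase reporter, dosed 16 h at 37C, 5% CO2; CellTiter-Glo measured in parallel.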

[7] = target: Cellular tumor antigen p53 (Homo sapiens) (UniProt P04637); experiment: TOX21_p53_BLA_p5_ratio: Tox21 HCT-116 p53 Agonism Beta-lactamase Assay, Ratio, Phase 5 (AID 2283599)
Summary of the method: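 Beta-lactamase reporter ratio (blue 460 nm over green 530 nm, 405 nm excitation) after 2 h CCF4-AM loading, in HCT-116 cells exposed 16 h at 37 C to compounds pinned at 217-fold dilution. Increases relative to DMSO baseline scored.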

[8] = TOX21_TRB_BLA_Antagonist_Followup_viability: Viability Assessment in the Tox21 Thyroid Hormone Receptor beta Antagonism Beta-lactamase (BLA) Follow-Up Assay (AID 2283961)
Summary of the method: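 Viability read as CellTiter-Glo ATP luminescence (loss of signal = cytotoxicity) in the same plates as the TRβ-bla readout. TRβ-LBD/GAL4 UAS-bla HEK293T cells were exposed to compounds, 11 concentrations in triplicate, for 18 h at 37C/5% CO2.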

Chain of Cellular tumor antigen p53 (Homo sapiens) (P04637 whole entry, looked up): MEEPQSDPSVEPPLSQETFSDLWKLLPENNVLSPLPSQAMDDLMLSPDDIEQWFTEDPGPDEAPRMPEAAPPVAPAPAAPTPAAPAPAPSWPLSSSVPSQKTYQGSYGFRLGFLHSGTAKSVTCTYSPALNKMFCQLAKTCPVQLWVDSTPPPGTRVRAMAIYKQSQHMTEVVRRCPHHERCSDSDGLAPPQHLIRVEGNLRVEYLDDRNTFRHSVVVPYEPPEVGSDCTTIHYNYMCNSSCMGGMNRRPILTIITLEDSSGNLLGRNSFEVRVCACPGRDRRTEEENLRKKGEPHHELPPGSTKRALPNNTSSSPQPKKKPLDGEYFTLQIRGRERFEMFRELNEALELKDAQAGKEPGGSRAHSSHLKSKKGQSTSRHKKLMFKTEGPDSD

O=NN(CCCl)C(=O)NC1CCCCC1
outcome [1]: inactive
outcome [2]: inactive
outcome [3]: inactive
outcome [4]: inactive
outcome [5]: inactive

O=P(O)(O)OP(=O)(O)O
outcome [1]: inactive
outcome [2]: inactive
outcome [3]: inactive
outcome [4]: inactive
outcome [5]: inactive
outcome [6]: inactive

CO[Si](CCCNCCC[Si](OC)(OC)OC)(OC)OC
outcome [1]: inactive
outcome [2]: inactive
outcome [3]: inactive
outcome [4]: inactive
outcome [5]: inactive
outcome [6]: inactive

CCN(CC)CCNC(=O)COc1ccc(Cl)cc1
outcome [1]: inactive
outcome [2]: inactive
outcome [3]: inactive
outcome [4]: inactive
outcome [6]: inactive

COc1cc(NS(=O)(=O)c2ccc(N)cc2)nc(C)n1
outcome [1]: inactive
outcome [2]: inactive
outcome [3]: inactive
outcome [4]: inactive
outcome [5]: inactive

CCCCC(O)c1ccccc1 (stereo not given)
outcome [1]: inactive
AC50 [2]: 30.6 µM (active)
outcome [3]: inactive
outcome [4]: inactive
outcome [5]: inactive
outcome [6]: inactive

O=C(O)c1c2ccccc2cc2ccccc12
outcome [1]: inactive
outcome [2]: inactive
outcome [3]: inactive
outcome [4]: inactive
outcome [5]: inactive
outcome [6]: inactive

CC[C@H](C)[C@H](N)C(=O)O
outcome [1]: inactive
outcome [2]: inactive
outcome [3]: inactive
outcome [7]: inactive

Oc1ccc(OCc2ccccc2)cc1
AC50 [1]: 25.1 µM (active) and 9.17 µM (active)
outcome [2]: inactive
AC50 [3]: 25.7 µM (active) and 10.9 µM (active)
outcome [4]: inactive
outcome [7]: inactive
AC50 [6]: 9.05 µM (active)
outcome [6]: inactive
outcome [8]: inactive

Cc1c(C)c2c(c(C)c1O)CC[C@@](C)(CCC[C@H](C)CCC[C@H](C)CCCC(C)C)O2
outcome [1]: inactive
outcome [2]: inactive
outcome [3]: inactive
outcome [4]: inactive
outcome [5]: inactive
outcome [6]: inactive

Clc1cc(Cl)cc(Cl)c1
outcome [1]: inactive
outcome [2]: inactive
outcome [3]: inactive
outcome [4]: inactive
outcome [5]: inactive
outcome [6]: inactive

COc1ccc(C(=O)c2ccc(C)cc2)c(O)c1
outcome [1]: inactive
outcome [2]: inactive
outcome [3]: inactive
outcome [4]: inactive
outcome [5]: inactive
outcome [6]: inactive

CC(CO)Oc1ccccc1 (stereo not given)
outcome [1]: inactive
outcome [2]: inactive
outcome [3]: inactive
outcome [4]: inactive
outcome [7]: inactive
outcome [6]: inactive
